Screens: PubChem BioAssay, Broad Institute
The full list was thinned out, with hits kept by preference.
miR-122 inh – raises miR-122 sensor activity in Huh7 cells. Huh7 psiCHECK-miR122 Renilla luciferase sensor, 48 h. activation, % at 12.5 µM. 0.14% of 340,000 active;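 active = mean activation of 30% or more, with every replicate also reaching 30%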;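 note: higher luciferase signal means stronger suppression of miR-122 activity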
Numbers stand for hits; i = inactive.

SMILES	miR-122 inh
COc1cccc(C#Cc2ccc3c(c2)O[C@H](CN(C)C(C)=O)[C@@H](C)CN([C@H](C)CO)S3(=O)=O)c1	i
CC(C)N(C[C@@H]1N[C@@H](CO)[C@@H]1c1ccccc1)S(=O)(=O)c1ccccc1	67
COc1ccc(-c2cnc3c(c2)C(=O)N([C@H](C)CO)C[C@H](C)[C@H](CN(C)C(=O)C2CCOCC2)O3)cc1	i
CCC(=O)Nc1ccc2c(c1)C(=O)N(C)C[C@@H](OC)[C@H](C)CN(Cc1ccccc1OC)[C@@H](C)CO2	i
COc1ccc(-c2ccc3c(c2)O[C@H](CN(C)C(=O)c2ccccc2F)[C@@H](C)CN([C@@H](C)CO)S3(=O)=O)cc1	i
CNC(=O)C[C@H]1CC[C@@H]2[C@H](COc3ccc(NC(=O)c4cccc(OC)c4)cc3C(=O)N2C)O1	83
C[C@@H]1CN([C@H](C)CO)S(=O)(=O)c2ccc(C#Cc3ccccn3)cc2O[C@H]1CN(C)Cc1ccc(F)cc1	i
C[C@@H]1CN([C@H](C)CO)S(=O)(=O)c2ccc(C#C[C@@H](C)O)cc2O[C@H]1CN(C)Cc1cccnc1	i
C[C@@H]1CN([C@@H](C)CO)C(=O)c2cc(C3=CCCCC3)cnc2O[C@H]1CN(C)C(=O)Cc1ccccc1	i
C[C@H]1CN([C@@H](C)CO)C(=O)c2cc(-c3ccccc3)cnc2O[C@@H]1CN(C)C(=O)Nc1ccc2c(c1)OCO2	i
CC(C)CC#Cc1cnc2c(c1)C(=O)N([C@@H](C)CO)C[C@H](C)[C@@H](CN(C)C(=O)Nc1cccc(F)c1)O2	i
O=C(C1CC1)N1C[C@H]2[C@@H](c3ccccc31)[C@H](CO)N2C(=O)c1ccccc1F	33
Cc1ccc(-c2cnc3c(c2)C(=O)N([C@@H](C)CO)C[C@@H](C)[C@H](CN(C)C(=O)Cc2ccncc2)O3)cc1	i
CN(C)S(=O)(=O)c1cccc(NC(=S)N/N=C/c2ccc(O)c(O)c2O)c1	70
COc1ccc(C(=O)Nc2ccc3c(c2)OC[C@@H](C)N(C)C[C@@H](C)[C@@H](OC)CN(C)C3=O)cc1	i
C[C@H]1CN([C@@H](C)CO)C(=O)c2cc(/C=C/c3ccccc3)cnc2O[C@H]1CN(C)C(=O)C1CCC1	i
CCCNC(=O)N(C)C[C@@H]1Oc2ncc(C#C[C@@H](C)O)cc2C(=O)N([C@@H](C)CO)C[C@@H]1C	i
COc1cccc(NC(=O)N(C)C[C@@H]2Oc3ncc(C#Cc4ccccc4)cc3C(=O)N([C@@H](C)CO)C[C@@H]2C)c1	i
C[C@H](O)C#Cc1cnc2c(c1)C(=O)N([C@@H](C)CO)C[C@H](C)[C@@H](CN(C)Cc1cncnc1)O2	i
CCC(=O)Nc1ccc2c(c1)OC[C@H](C)N(CCC(F)(F)F)C[C@@H](C)[C@@H](OC)CN(C)C2=O	i
CNC[C@H]1Oc2cc(C#CCC3CCCC3)ccc2S(=O)(=O)N([C@@H](C)CO)C[C@@H]1C	i
COc1ccccc1C#Cc1ccc2c(c1)O[C@H](CN(C)Cc1ccncc1)[C@@H](C)CN([C@@H](C)CO)S2(=O)=O	i
COc1ccc(NC(=O)Nc2ccc3c(c2)OC[C@H](C)NC[C@@H](C)[C@@H](OC)CN(C)C3=O)cc1	i
COCC#Cc1cnc2c(c1)C(=O)N([C@@H](C)CO)C[C@@H](C)[C@@H](CN(C)C(=O)C1CCOCC1)O2	i
COc1ccccc1-c1cnc2c(c1)C(=O)N([C@@H](C)CO)C[C@@H](C)[C@@H](CN(C)Cc1ccccc1)O2	i
SMILES	miR-122 inh
C[C@H]1CN([C@@H](C)CO)S(=O)(=O)c2ccc(-c3cncnc3)cc2O[C@H]1CN(C)Cc1ccccc1	i
C/C=C/c1ccc2c(c1)O[C@H](CN(C)CCC)[C@H](C)CN([C@H](C)CO)S2(=O)=O	i
C[C@H](CO)N1C[C@H](C)[C@H](CN(C)C(=O)Nc2ccccc2)Oc2cc(C#Cc3ccccc3)ccc2S1(=O)=O	i
CC(C)CC#Cc1ccc2c(c1)O[C@@H](CN(C)C(=O)C1CCOCC1)[C@H](C)CN([C@H](C)CO)S2(=O)=O	i
CCCNC(=O)N(C)C[C@@H]1Oc2cc(C#CCOC)ccc2S(=O)(=O)N([C@@H](C)CO)C[C@@H]1C	i
COCC#Cc1cnc2c(c1)C(=O)N([C@@H](C)CO)C[C@H](C)[C@@H](CN(C)C(=O)Nc1c(C)noc1C)O2	i
C[C@@H]1CN([C@H](C)CO)C(=O)c2cc(C#Cc3ccccc3)cnc2O[C@@H]1CN(C)Cc1ccccn1	i
C[C@H](CO)N1C[C@H](C)[C@@H](CN(C)C(=O)CN2CCOCC2)Oc2cc(C#Cc3cccc(F)c3)ccc2S1(=O)=O	i
C[C@H](CO)N1C[C@H](C)[C@H](CN(C)C(=O)c2cccc(F)c2)Oc2ncc(/C=C/c3ccccc3)cc2C1=O	i
CCCNC(=O)N(C)C[C@@H]1Oc2ncc(/C=C/c3ccccc3)cc2C(=O)N([C@H](C)CO)C[C@@H]1C	i
C[C@H](CO)N1C[C@H](C)[C@@H](CN(C)S(=O)(=O)c2ccccc2F)Oc2cc(C#Cc3ccccc3)ccc2S1(=O)=O	i
c1cnc(N2CCN(Cc3c[nH]c4ccccc34)CC2)nc1	38
CC(C)N1C(=O)CC(Nc2ccc(N3CCOCC3)cc2)C1=O (configuration not stated)	i
C[C@H](CO)N1C[C@H](C)[C@H](CN(C)C(=O)c2cccc(F)c2)Oc2ncc(-c3cccc(F)c3)cc2C1=O	i
